Source: PubChem BioAssay (National Center for Advancing Translational Sciences (NCATS))
Most compounds without a hit are left out; they make up all but 3.6% or so of the library.
AmpC detergent: AmpC beta-lactamase inhibition with detergent present; Potency, µM (highest dose often 114 µM), for the others: top-dose activity change, negative = inhibition, usual class: inhibitors; P00811; actives 0.041% (n = 370,000); AmpC hydrolysis of nitrocefin, absorbance 480 nm, 0.01% Triton;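 further: 0% = no-compound wells and -100% = no-enzyme wells; nearly all actives have a fitted effect of over 25% in size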
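20 mM phosphate pH 7.0 + 0.01% (detergent screen) or 0.0001% Triton X-100; 5.3 nM AmpC reagent; cpd preinc 15 min RT; nitrocefin (800 uM stock) to start; A480 q20 s × 4 min; Activity was normalised to no-enzyme and no-compound control wells.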
AmpC no deterg: inhibitors of E. coli AmpC beta-lactamase without detergent | P00811 | AmpC nitrocefin hydrolysis, absorbance 480 nm, 0.0001% Triton | Potency, µM (top dose mostly 57.1 µM), without a hit: at the top dose activity change, negative = inhibition, hits mostly inhibitors | actives 0.52% (n = 330,000) | AID 485341;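 further: plate controls were no compound for no effect and no enzyme for full effect; nearly all actives have a fitted effect of over 20% in size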
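AmpC (5.3 nM in the dispensed reagent) in 20 mM phosphate pH 7.0 with 0.01% (detergent screen) or 0.0001% Triton X-100 was preincubated with compounds for 15 min at room temperature. Nitrocefin was then added from an 800 uM solution, and hydrolysis was followed at 480 nm.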
Giardia FBPA inh: blocks Giardia fructose-bisphosphate aldolase activity | Potency, µM (highest dose often 59.6 µM), for inactives: top-dose activity, negative = inhibition, actives largely listed as inhibitors | actives 0.71% (n = 290,000) | A8B2U2 | AID 2451 | purified Giardia FBPA; further: nearly all actives have a fitted effect of over 55% in size
Target sequence (A8B2U2 whole entry, looked up): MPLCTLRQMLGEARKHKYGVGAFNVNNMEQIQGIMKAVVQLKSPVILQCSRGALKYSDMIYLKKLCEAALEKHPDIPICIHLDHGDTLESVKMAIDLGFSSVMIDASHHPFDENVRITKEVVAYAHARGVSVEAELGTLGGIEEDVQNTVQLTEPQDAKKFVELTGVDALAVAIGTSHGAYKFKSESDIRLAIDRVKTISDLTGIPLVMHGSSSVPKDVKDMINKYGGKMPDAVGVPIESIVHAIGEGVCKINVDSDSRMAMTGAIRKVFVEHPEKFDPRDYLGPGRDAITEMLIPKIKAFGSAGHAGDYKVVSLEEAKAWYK
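Giardia FBPA (40 nM reagent) was preincubated 10 min at RT with compound (up to 57.5 uM final), then substrate plus GAPDH/TPI/NAD/arsenate coupling system with diaphorase/resazurin was added; resorufin fluorescence (525/598 nm) was read after 20 min.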
Sm TGR block: S. mansoni TGR enzyme inhibition; actives 3% (n = 360,000); Potency, µM (highest dose often 114 µM), inactives show at the highest dose activity change, negative = inhibition, most hits filed as inhibitors; purified TGR, DTNB reduction, TNB absorbance 405 nm; further: nearly all actives have a fitted effect of over 60% in size
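First, TGR (20 nM dispensed) and NADPH were mixed with compound. Second, a 15 min room-temperature incubation followed. Third, further NADPH and then DTNB were added to start the reaction. Finally, TNB absorbance was monitored kinetically.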
* hit, by the source's call; ? = inconclusive; nt = no result shown. The call rests on the fitted dose curve; in most records, active means well fitted curve in the direction sought with a large enough effect; inconclusive means small, poorly fitted or top-dose-only effect, or another doubt; inactive means no such curve, though single readings can be large; an effect the other way counts as inactive or inconclusive. Unless noted, on the % scale 0 is the no-effect control and ±100 the full control effect; potency means the concentration at half of the fitted maximal effect.

SMILES	AmpC detergent	AmpC no deterg	Giardia FBPA inh	Sm TGR block
CCn1cc(C(=O)NCc2ccco2)c(=O)c2cc(S(=O)(=O)N3CCCCCC3)ccc21	-1.4%	149.1%	-16.1%	?
O=C(Nc1ccc(Cl)cc1C(=O)c1ccccc1)c1ccccc1Br	17.4%	nt	nt	19.6%
CN(C)c1cccc2c1c(NC(=O)c1ccc(Cl)cc1)nn2C	11.5%	-10.7%	17.7µM*	-6.8%
Cc1cccc(N(Cc2cc3ccc(C)cc3[nH]c2=O)C(=O)c2ccco2)c1	11.9%	-10.5%	-0.1%	4.47µM*
COc1ccc(N(CC(=O)NCc2ccco2)S(=O)(=O)c2ccc(C)cc2)cc1OC	-12.0%	-9.4%	-2.6%	-5.5%
Cc1cccc(CC(=O)Nc2cc(C)c3c(=O)oc4ccccc4c3n2)c1	?	-14.2%	0.8%	1.2%
CC(=O)Nc1cc2c(=O)n(Cc3ccccc3)c(C)nc2cc1N1CCOCC1	-15.5%	-8.8%	-18.3%	6.31µM*
COc1ccc(NC(=O)CSc2nc3ccccc3n2CC(=O)N2CCCC(C)C2)cc1 (configuration not stated)	8.3%	nt	nt	-7.9%
CC(=O)N(c1ccccc1)C1CCCC1	0.9%	-16.9%	5.6%	0.1%
COCc1cccc(C2=CC(=O)C[C@H](c3ccc(F)cc3)C2)c1	2.0%	54.6%	nt	-2.4%
COc1ccc(N(CC(=O)NCc2ccco2)S(C)(=O)=O)cc1Cl	-15.4%	-11.2%	-0.7%	79.4µM*
CCCOc1ccc(N2C(=O)CC(NCCNc3ccc([N+](=O)[O-])cn3)C2=O)cc1 (configuration not stated)	0.8%	29.7%	-7.5%	8.91µM*
Cc1ccc(/C=C/c2nc3ccccc3[nH]2)o1	1.3%	-34.6%	?	3.55µM*
CN(Cc1ccccn1)C(=O)CC1C(=O)NCCN1Cc1cccc(Oc2ccccc2)c1 (configuration not stated)	-5.2%	121.0%	-14.7%	50.1µM*
Cc1ccc(C(=O)OCC(=O)c2c[nH]c3ccccc23)cc1S(=O)(=O)N1CCCCC1	-13.1%	15.8µM*	-2.3%	-1.4%
O=C1CN(C(=O)COc2ccc(Cl)c(Cl)c2)c2ccccc2N1	-12.3%	-12.8%	nt	-0.5%
COC(=O)C/C=C/[C@@H](C)[C@@H](/C=N/OC[C@@H](C)[C@H](OCc1ccccc1)C(C)C)NS(=O)(=O)c1ccc(C)cc1	?	28.2µM*	-12.0%	-17.6%
O=C(COC(=O)c1cc(S(=O)(=O)N2CCc3ccccc3C2)ccc1Cl)NCc1ccco1	?	-40.0%	-26.6%	17.8µM*
Cn1c(O)c(N=Nc2ccccc2)c2ccccc21	-8.6%	16.7%	-8.1%	44.7µM*
CCn1ccnc1[C@@H]1C[C@H]2CN(Cc3cccc(Cl)c3)C(=O)[C@]23CCCN13	5.3%	22.0%	5.1%	1.3%
CCN=C(N/N=C/c1ccc([N+](=O)[O-])cc1)SC	-13.0%	-26.2%	-23.8%	44.7µM*
OC(CSc1ccc(F)cc1)CN1CCN(c2ccccc2)CC1 (configuration not stated)	-3.2%	2.8%	1.2%	-4.4%
CC(C)(C)c1ccc(-c2nn(CCC#N)cc2/C=N/O)cc1	5.1%	1.3%	0.2%	15.3%
O=C(O)/C=C/C(=O)Nc1ccc(Cl)cc1C(=O)c1ccccc1	-8.2%	-24.5%	23.3%	22.4µM*
CC(=O)Oc1ccc(N(C(C)=O)S(=O)(=O)c2ccc(C)cc2C)c2ccccc12	-12.7%	1.7%	1.5%	-2.7%
CCCOc1ccc(N2C(=O)CC(NCc3cccnc3)C2=O)cc1 (configuration not stated)	-2.8%	-2.1%	2.9%	0.4%
O=C(CCl)N1N=C(c2ccco2)CC1c1cccs1 (configuration not stated)	-8.7%	-20.3%	-5.7%	3.16µM*
COc1ccc(Cn2nnnc2C(c2ccncc2)N2CCOCC2)cc1 (configuration not stated)	-1.1%	0.1%	-10.8%	25.1µM*
CCn1cc(C(=O)NCc2ccco2)c(=O)c2cc(F)c(N3CCN(C(=O)c4ccco4)CC3)cc21	-12.9%	219.7%	-3.9%	20µM*
CCCc1cc(C(=O)Nc2ccc(C(C)=O)cc2)no1	-4.4%	44.7µM*	-3.7%	1.8%
